Laboratory results: PubChem BioAssay (NCI)
Compounds without any hit were thinned out: in the full panel of roughly 83,000, 20% have a hit.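 Results are percent growth after 48 hours of single-concentration exposure. 100 means growth as in untreated cells, lower positive values show inhibition; negative values down to -100 show cell death.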 A number with no mark means an inactive call. Active and inactive are the calls of the source. The calls were made as follows: active = growth percent below 10; inactive = the rest.

Key:
Test in all cases: NCI-60 one-dose screen, 48 h (100 = growth as untreated, 0 = no growth, -100 = all killed)
Settings in all cases: 10 µM unless noted
NCI-H23 lung = tested on: NCI-H23 lung
NCI-H226 lung = tested on: NCI-H226 lung
NCI-H322M lung = tested on: NCI-H322M lung
HOP-62 NSCLC = tested on: HOP-62 NSCLC
NCI-H460 lung = tested on: NCI-H460 lung
HOP-92 NSCLC = tested on: HOP-92 NSCLC
NCI-H522 lung = tested on: NCI-H522 lung
A549/ATCC NSCLC = tested on: A549/ATCC NSCLC
786-0 renal = tested on: 786-0 renal
COLO 205 colon = tested on: COLO 205 colon
DU-145 prostate = tested on: DU-145 prostate
K-562 leukemia = tested on: K-562 leukemia
MALME-3M melanoma = tested on: MALME-3M melanoma
MDA-MB-231 breast = tested on: MDA-MB-231 breast
RXF 393 renal = tested on: RXF 393 renal
SF-268 CNS = tested on: SF-268 CNS
SF-295 CNS = tested on: SF-295 CNS
SF-539 CNS = tested on: SF-539 CNS
UACC-257 melanoma = tested on: UACC-257 melanoma
M14 melanoma = tested on: M14 melanoma

Compound	growth (NCI-H23 lung)	growth (NCI-H226 lung)	growth (NCI-H322M lung)	growth (HOP-62 NSCLC)	growth (NCI-H460 lung)	growth (HOP-92 NSCLC)	growth (NCI-H522 lung)	growth (A549/ATCC NSCLC)	growth (786-0 renal)	growth (COLO 205 colon)	growth (DU-145 prostate)	growth (K-562 leukemia)	growth (MALME-3M melanoma)	growth (MDA-MB-231 breast)	growth (RXF 393 renal)	growth (SF-268 CNS)	growth (SF-295 CNS)	growth (SF-539 CNS)	growth (UACC-257 melanoma)	growth (M14 melanoma)
N=C(N)c1ccc(-c2ccc(-c3cc(Cl)cc(Cl)c3)o2)o1	-75.4% (active)	43.9%	-77.4% (active)	-72.2% (active)	-78.3% (active)	50.5%	-70.4% (active)	-71% (active)	-61.9% (active)	-81.7% (active)	-87.7% (active)	-59.7% (active)	-89.6% (active)	-68.2% (active)	-88.8% (active)	-56.4% (active)	-83.5% (active)	-85% (active)	-73% (active)	-54.1% (active)
COC(C(=O)[C@@H](O)[C@@H](C)O)[C@@H]1Cc2cc3cc(O[C@H]4C[C@@H](O[C@H]5C[C@@H](O)[C@H](O)C(C)O5)[C@H](O)C(C)O4)c(C)c(O)c3c(O)c2C(=O)[C@H]1O[C@H]1C[C@@H](O[C@H]2C[C@@H](O[C@H]3C[C@@H](O)[C@H](OC)C(C)O3)[C@@H](O)C(C)O2)[C@H](O)C(C)O1 (stereo not given in full)	-30.6% (active)	7.45% (active)	5.34% (active)	-6.87% (active)	9.27% (active)	-2.22% (active)	-26.8% (active)	3.24% (active)	4.65% (active)	-44.4% (active)	12%	5.99% (active)	-30.7% (active)	17.2%	-55.4% (active)	14.2%	8.2% (active)	-23.6% (active)	-21.7% (active)	-17.9% (active)
CCOC(=O)CSc1ncnc2c1c(-c1ccccc1)c(-c1ccccc1)n2-c1ccc(C)cc1	75%	77.8%	94.4%	64.8%	76.6%	49.4%	47.3%	72.5%	80.9%	63.7%	74.4%	38%	62.1%	85.7%	105%	86.2%	76.2%	86.2%	51.9%	75.6%
Cc1ccc(-c2csc(NC(=O)CN3CCN(c4cc5c(cc4F)c(=O)c(C(=O)O)cn5C4CC4)CC3)n2)cc1	4.26% (active)	28.6%	12.4%	11.2%	14.4%	-16.4% (active)	-11.7% (active)	3.47% (active)	22.6%	-17.6% (active)	13.1%	9.66% (active)	-2.34% (active)	6.47% (active)	27.2%	23.2%	-2.97% (active)	23.7%	-12.9% (active)	23%
CCS/C(Nc1ccccc1)=C(\C#N)C(=O)N/N=C/c1ccc(Cl)cc1Cl	41.3%	37.7%	70.9%	36.7%	8.05% (active)	29.2%	1.02% (active)	38.3%	31.8%	28.4%	20%	7.35% (active)	38.1%	39%	2.63% (active)	34%	17%	4.25% (active)	51.9%	21%
N#Cc1cccc(-c2c(-c3ccc4ccccc4c3)oc3ccccc3c2=O)c1	60.7%	71.2%	64.6%	41.5%	17.9%	51.8%	10.5%	34.9%	35.5%	36.7%	77.1%	11.5%	48.7%	55.7%	81.7%	65.8%	34.2%	43.4%	58.2%	6.18% (active)
Cc1ccc(Cl)cc1Nc1nc(C(F)(F)F)ccc1C(=O)N/N=C/c1cccnc1	37.4%	30.7%	25.1%	29.4%	18.3%	11.3%	-5.81% (active)	27.5%	2.05% (active)	38.9%	41.5%	7.72% (active)	15%	33.4%	11.6%	27.7%	-20.6% (active)	27.1%	28.2%	47.9%
COC(=O)CNC(=O)[C@H](Cc1ccccc1)NCc1ccncc1	101%	109%	101%	97.3%	108%	103%	84.5%	85.6%	105%	109%	105%	89.1%	95.7%	105%	112%	107%	99%	102%	84.4%	105%
